Data published in the supplement of paper PMC7801607.

system: Plasmodium falciparum NF54 stage IV/V gametocytes; assay: % inhibition of gametocyte viability (PrestoBlue); higher = more inhibition; conditions: 1 µM; 48 h
In short: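 In a single run, percent inhibition of gametocyte viability was calculated relative to vehicle and kill controls. The wells held 100 µL of Stage IV/V NF54 gametocytes at 2% gametocytaemia and 5% haematocrit, with compound at 1 or 5 µM. Plates stood at 37 °C in hypoxic conditions for 48 h. After that, 10 µL PrestoBlue was added for 2 h, and 70 µL of supernatant was transferred for fluorescence reading at 612 nm.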

Row | SMILES | % inhibition of gametocyte viability
1 | Clc1cc2nc(C3CCNCC3)n(Cc3ccc(CNCCc4cnc[nH]4)cc3)c2cc1Cl | < 0%
2 | O=c1cc(OCc2ccccc2)ccn1Cc1ccccc1 | 14.1%
3 | Cc1cc(CCCOc2c(C)cc(-c3noc(C(F)(F)F)n3)cc2C)on1 | 6.7%
4 | CCC(C)n1ncn(-c2ccc(N3CCN(c4ccc(OCC5COC(Cn6cncn6)(c6ccc(Cl)cc6Cl)O5)cc4)CC3)cc2)c1=O (stereo unspecified) | 2.77%
5 | O=C(O)c1ccccc1Sc1ncnc2sc3c(c12)CCC3 | 20%
6 | Cc1nc(Nc2ccc(F)cc2)nc(N2CCc3ccccc3C2C)c1C (stereo unspecified) | 2.28%
7 | NC(=O)c1nccn([C@@H]2O[C@H](CO)[C@@H](O)[C@H]2O)c1=O | 5.72%
8 | Nc1nc(F)nc2c1ncn2[C@H]1O[C@@H](CO)[C@H](O)[C@@H]1O | 21.2%
9 | NC(=S)N/N=C/c1ncccc1N | 80.3%
10 | CCCC1(C2CC2)c2cc(Cl)ccc2NC(=O)N1C (stereo unspecified) | < 0%
11 | COc1cc(C(C(=O)NC2CCCCC2)N(C(=O)Cc2c[nH]c3ccccc23)c2ccc(C(C)C)cc2)cc(OC)c1OC (stereo unspecified) | 18.7%
12 | Oc1cccc(C(Nc2nccs2)c2ccc3cccnc3c2O)c1 (stereo unspecified) | 24.1%
13 | COc1ccc(C)cc1NC(=O)c1ccc(S(=O)(=O)N2CCCCC2)cc1 | 0.335%
14 | CCC[C@H](NC(=O)[C@@H]1[C@H]2CCC[C@H]2CN1C(=O)[C@@H](NC(=O)[C@@H](NC(=O)c1cnccn1)C1CCCCC1)C(C)(C)C)C(=O)C(=O)NC1CC1 | < 0%
15 | O=C(CSc1nnc(Br)n1-c1ccc(C2CC2)c2ccccc12)Nc1ccc(C(=O)O)cc1Cl | 15.4%
16 | CC(C)(C)c1ccc(C(Cn2cccc(C(F)(F)F)c2=O)NC2Cc3ccccc3C2)cc1 (stereo unspecified) | 10%
17 | O=C1NC(=O)C(Br)=C1Br | 13.6%
18 | CC(C)Nc1nc2cc(Cl)c(Cl)cc2n1[C@H]1O[C@@H](CO)[C@H](O)[C@@H]1O | 17.6%
19 | C=C[C@]1(C)C[C@@H](OC(=O)CS[C@@H]2C[C@H]3CC[C@@H](C2)N3C)[C@]2(C)[C@H](C)CC[C@]3(CCC(=O)[C@H]32)[C@@H](C)[C@@H]1O | < 0%

Row | SMILES | % inhibition of gametocyte viability
20 | CCCCCCC1c2ccc(O)cc2Oc2cc(O)ccc21 | 5.99%
21 | O=C(NCc1ncc(C(F)(F)F)cc1Cl)c1c(Cl)cccc1Cl | < 0%
22 | CN(C)CCNC(=O)c1cccc2cccnc12 | < 0%
23 | CC(C)CCN1C(=O)C(C2=NS(=O)(=O)c3cc(NS(C)(=O)=O)ccc3N2)=C(O)[C@@H]2[C@H]3CC[C@H](C3)[C@@H]21 | 9.05%
24 | CC(C)(C)c1ccc(C(=O)NC(=O)N2CCCc3ccccc32)cc1 | < 0%
25 | Cc1nc2ccc(Oc3ccccc3)cc2c2c1CCN2CCc1ccccc1 | 1.5%
26 | Cc1c(OCC(F)(F)F)ccnc1CS(=O)c1nc2ccccc2[nH]1 (stereo unspecified) | 14.1%
27 | O=C(CP(=O)(O)O)NCCc1cccc(Oc2ccccc2)c1 | 16.8%
28 | N[C@@H]1CN(c2c(F)cc3c(=O)c(C(=O)O)cn([C@@H]4C[C@@H]4F)c3c2Cl)CC12CC2 | < 0%
29 | CCOC(=O)Nc1cc(NC(C)CC(C)CN(CC)CC)c2nc(-c3ccccc3)c(-c3ccccc3)nc2n1 (stereo unspecified) | 26.4%
30 | O=S(=O)(NCB(O)O)c1cc2c(Cl)ccc(Cl)c2s1 | 22.6%
31 | CN(C)CC(=O)Nc1ccc2[nH]c(=O)c3ccccc3c2c1 | < 0%
32 | Cc1nc(-c2ccc(C3N(C)c4ccc(F)cc4C(=O)N3c3ccccc3)s2)cs1 (stereo unspecified) | < 0%
33 | CCc1cc(Nc2cc(=O)n(CCN3CCN(C(=O)c4ccccc4)CC3)c(=O)[nH]2)ccc1C | < 0%
34 | CCOC(=O)N[C@@H]1CC[C@@H]2[C@@H](C1)C[C@H]1C(=O)O[C@H](C)[C@H]1[C@H]2/C=C/c1ccc(-c2cccc(F)c2)cn1 | 15.9%
35 | O=C(N[C@H](Cc1cccc2ccccc12)C(=O)NCCc1c[nH]cn1)C1Cc2ccccc2C1 | 2.53%
36 | Cc1nc(N(C)C(=O)Cc2ccc(-c3ccccn3)cc2)sc1S(N)(=O)=O | 20.7%
37 | COc1ccc(C[C@@H](C)[C@@H](C)Cc2ccc(OC)c(OC)c2)cc1OC | 10.5%
38 | Nc1nnnn1CCOc1c2[nH]c3ccc(Cl)cc3c2cc2c1[nH]c1ccc(Cl)cc12 | < 0%

same assay, conditions: 5 µM; 48 h

Row | SMILES | % inhibition of gametocyte viability
39 | Clc1cc2nc(C3CCNCC3)n(Cc3ccc(CNCCc4cnc[nH]4)cc3)c2cc1Cl | 1.67%
40 | O=c1cc(OCc2ccccc2)ccn1Cc1ccccc1 | 6.4%
41 | Cc1cc(CCCOc2c(C)cc(-c3noc(C(F)(F)F)n3)cc2C)on1 | 35.6%
42 | CCC(C)n1ncn(-c2ccc(N3CCN(c4ccc(OCC5COC(Cn6cncn6)(c6ccc(Cl)cc6Cl)O5)cc4)CC3)cc2)c1=O (stereo unspecified) | 1.55%
43 | O=C(O)c1ccccc1Sc1ncnc2sc3c(c12)CCC3 | 18.3%
44 | Cc1nc(Nc2ccc(F)cc2)nc(N2CCc3ccccc3C2C)c1C (stereo unspecified) | 4.43%
45 | NC(=O)c1nccn([C@@H]2O[C@H](CO)[C@@H](O)[C@H]2O)c1=O | 19.8%
46 | Nc1nc(F)nc2c1ncn2[C@H]1O[C@@H](CO)[C@H](O)[C@@H]1O | 19.8%
47 | NC(=S)N/N=C/c1ncccc1N | 91.2%
48 | CCCC1(C2CC2)c2cc(Cl)ccc2NC(=O)N1C (stereo unspecified) | 6.87%
49 | COc1cc(C(C(=O)NC2CCCCC2)N(C(=O)Cc2c[nH]c3ccccc23)c2ccc(C(C)C)cc2)cc(OC)c1OC (stereo unspecified) | 22.7%
50 | Oc1cccc(C(Nc2nccs2)c2ccc3cccnc3c2O)c1 (stereo unspecified) | 65.5%
51 | COc1ccc(C)cc1NC(=O)c1ccc(S(=O)(=O)N2CCCCC2)cc1 | 3.85%
52 | CCC[C@H](NC(=O)[C@@H]1[C@H]2CCC[C@H]2CN1C(=O)[C@@H](NC(=O)[C@@H](NC(=O)c1cnccn1)C1CCCCC1)C(C)(C)C)C(=O)C(=O)NC1CC1 | 7.89%
53 | O=C(CSc1nnc(Br)n1-c1ccc(C2CC2)c2ccccc12)Nc1ccc(C(=O)O)cc1Cl | 20.5%
54 | CC(C)(C)c1ccc(C(Cn2cccc(C(F)(F)F)c2=O)NC2Cc3ccccc3C2)cc1 (stereo unspecified) | 21.3%
55 | O=C1NC(=O)C(Br)=C1Br | < 0%
56 | CC(C)Nc1nc2cc(Cl)c(Cl)cc2n1[C@H]1O[C@@H](CO)[C@H](O)[C@@H]1O | 14%
57 | C=C[C@]1(C)C[C@@H](OC(=O)CS[C@@H]2C[C@H]3CC[C@@H](C2)N3C)[C@]2(C)[C@H](C)CC[C@]3(CCC(=O)[C@H]32)[C@@H](C)[C@@H]1O | 2.51%

Row | SMILES | % inhibition of gametocyte viability
58 | CCCCCCC1c2ccc(O)cc2Oc2cc(O)ccc21 | < 0%
59 | O=C(NCc1ncc(C(F)(F)F)cc1Cl)c1c(Cl)cccc1Cl | 3.98%
60 | CN(C)CCNC(=O)c1cccc2cccnc12 | < 0%
61 | CC(C)CCN1C(=O)C(C2=NS(=O)(=O)c3cc(NS(C)(=O)=O)ccc3N2)=C(O)[C@@H]2[C@H]3CC[C@H](C3)[C@@H]21 | 13.6%
62 | CC(C)(C)c1ccc(C(=O)NC(=O)N2CCCc3ccccc32)cc1 | < 0%
63 | Cc1nc2ccc(Oc3ccccc3)cc2c2c1CCN2CCc1ccccc1 | 60%
64 | Cc1c(OCC(F)(F)F)ccnc1CS(=O)c1nc2ccccc2[nH]1 (stereo unspecified) | 15.8%
65 | O=C(CP(=O)(O)O)NCCc1cccc(Oc2ccccc2)c1 | 19.8%
66 | N[C@@H]1CN(c2c(F)cc3c(=O)c(C(=O)O)cn([C@@H]4C[C@@H]4F)c3c2Cl)CC12CC2 | 10.3%
67 | CCOC(=O)Nc1cc(NC(C)CC(C)CN(CC)CC)c2nc(-c3ccccc3)c(-c3ccccc3)nc2n1 (stereo unspecified) | 51.1%
68 | O=S(=O)(NCB(O)O)c1cc2c(Cl)ccc(Cl)c2s1 | 27.1%
69 | CN(C)CC(=O)Nc1ccc2[nH]c(=O)c3ccccc3c2c1 | < 0%
70 | Cc1nc(-c2ccc(C3N(C)c4ccc(F)cc4C(=O)N3c3ccccc3)s2)cs1 (stereo unspecified) | -0.427%
71 | CCc1cc(Nc2cc(=O)n(CCN3CCN(C(=O)c4ccccc4)CC3)c(=O)[nH]2)ccc1C | 23.7%
72 | CCOC(=O)N[C@@H]1CC[C@@H]2[C@@H](C1)C[C@H]1C(=O)O[C@H](C)[C@H]1[C@H]2/C=C/c1ccc(-c2cccc(F)c2)cn1 | -0.253%
73 | O=C(N[C@H](Cc1cccc2ccccc12)C(=O)NCCc1c[nH]cn1)C1Cc2ccccc2C1 | 32.6%
74 | Cc1nc(N(C)C(=O)Cc2ccc(-c3ccccn3)cc2)sc1S(N)(=O)=O | 39.1%
75 | COc1ccc(C[C@@H](C)[C@@H](C)Cc2ccc(OC)c(OC)c2)cc1OC | 23.6%
76 | Nc1nnnn1CCOc1c2[nH]c3ccc(Cl)cc3c2cc2c1[nH]c1ccc(Cl)cc12 | < 0%
